Screening results: PubChem BioAssay, National Center for Advancing Translational Sciences (NCATS)
Luc counter: counter-screen: inhibitors of Kinase-Glo firefly luciferase. 200,000 compounds, 0.28% hits. Kinase-Glo luciferase, ATP luminescence, 8 min. Q27757. Potency, µM (highest dose often 38.3 µM), inactives show top-dose activity change, negative = inhibition, hits mostly inhibitors; further: nearly all actives have a fitted effect of over 60% in size
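Kinase-Glo luciferase light output from ATP and luciferin was measured with 10 uM ATP, within the enzyme's linear range. Buffer: 50 mM imidazole pH 7.2, 50 mM KCl, 7 mM MgCl2, 0.01% Tween 20, 0.05% BSA; luminescence read after 8 min at ambient temperature.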
Gal4-VP16 FLuc: counter-screen for ROR gamma inhibitors: Gal4-VP16 reporter | Drosophila S2 Gal4-VP16 UAS-luciferase, luminescence, 20 h | Potency, µM (titrated, usually from 53.6 µM), without a hit: at the highest dose activity, negative = inhibition, most hits filed as inhibitors | 310,000 compounds, 3.5% hits;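 further: Gal4-VP16 expression switched on by copper sulfate through the metallothionein promoter; nearly all actives have a fitted effect of over 50% in size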
RORg inh: inhibitors of mouse ROR gamma transcriptional activity; P51450; 310,000 compounds, 5.4% hits; Drosophila S2 Gal4-RORgamma UAS-luciferase reporter, 20 h; Potency, µM (doses to about 53.6 µM), without a hit: at the highest dose activity change, negative = inhibition, actives largely listed as inhibitors; AID 2551; further: nearly all actives have a fitted effect of over 60% in size
Target sequence (P51450 whole entry, looked up, the tested form may be a part): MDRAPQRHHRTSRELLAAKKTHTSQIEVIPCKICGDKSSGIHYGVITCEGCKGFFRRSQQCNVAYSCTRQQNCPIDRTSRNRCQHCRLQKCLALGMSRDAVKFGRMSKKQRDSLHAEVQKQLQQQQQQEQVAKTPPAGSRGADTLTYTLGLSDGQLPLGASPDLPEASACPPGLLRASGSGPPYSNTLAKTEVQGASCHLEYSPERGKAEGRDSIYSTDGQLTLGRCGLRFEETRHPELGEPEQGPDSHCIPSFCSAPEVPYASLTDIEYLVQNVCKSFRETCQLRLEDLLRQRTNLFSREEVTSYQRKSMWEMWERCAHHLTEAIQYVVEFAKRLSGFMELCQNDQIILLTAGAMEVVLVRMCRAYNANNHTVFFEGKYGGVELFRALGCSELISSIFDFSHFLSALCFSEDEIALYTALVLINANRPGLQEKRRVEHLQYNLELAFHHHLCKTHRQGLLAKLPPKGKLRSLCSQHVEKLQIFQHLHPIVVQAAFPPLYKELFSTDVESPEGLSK
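Schneider cells (Drosophila), stable Gal4 DBD–ROR gamma + UAS-luc; 1 hr cmpd preincubation; Cu2+ induction 700 uM final; 20 hr ambient; luminescence.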
Numbers without * were called inactive; u = inconclusive; x = no result given; [ ] = another dose, or the depositor's remark. This is a sample that favours compounds with a hit; in the whole collection about 6.2% have one here. The call rests on the fitted dose curve; in most records, active means well fitted curve in the direction sought with a large enough effect; inconclusive means small, poorly fitted or top-dose-only effect, or another doubt; inactive means no such curve, though single readings can be large; an effect the other way counts as inactive or inconclusive. On the % scale 0 is the no-effect control and ±100 the full control effect; potency means the concentration at half of the fitted maximal effect.

SMILES	Luc counter	Gal4-VP16 FLuc	RORg inh
O=C(COc1ccc([N+](=O)[O-])cc1)NN=C1CCCC1	0%	-3%	-18%
COc1cc(C(F)(F)F)c(C(=O)NCc2cccc(Cl)c2)cn1	x	-5%	4%
Cc1cc(NCCOCCO)n2ncc(-c3ccc(Cl)cc3)c2n1	-2%	-7%	-4%
COc1ccc(NC(=O)Nc2cccs2)cc1OC	-5%	9%	10%
Cc1[nH]n(C(N)=S)c(=O)c1N=Nc1cccc(Cl)c1	x	1.6µM*	0.28µM*
CC1=CC(C)(C)Nc2ccc(OC(=O)c3ccco3)cc21	-5%	5.6µM*	2.8µM*
CC(OC(=O)CCc1nc2ccccc2c(=O)[nH]1)C(=O)Nc1ccc2c(c1)OCO2 (stereo not drawn)	x	7%	1%
CCOc1ccc(S(=O)(=O)Nc2cccc(N(C)S(C)(=O)=O)c2)cc1	0%	-24%	1%
COc1ccc(CNc2cc(-c3ccccc3Cl)ncn2)c(OC)c1	x	6%	4%
CC[C@H](C)[C@H](NC(=O)[C@H](Cc1ccc(O)cc1)NC(=O)[C@H](Cc1cnc[nH]1)NC(=O)[C@H](CCCNC(=N)N)NC(=O)[C@H](CC(C)C)NC(=O)[C@H](C)NC(=O)[C@H](CO)NC(=O)[C@H](Cc1ccc(O)cc1)NC(=O)[C@H](Cc1ccc(O)cc1)NC(=O)[C@H](CCCNC(=N)N)NC(=O)[C@H](C)NC(=O)[C@H](CCSC)NC(=O)[C@H](CC(=O)O)NC(=O)[C@H](CCC(=O)O)NC(=O)[C@H](C)NC(=O)[C@@H]1CCCN1C(=O)[C@H](C)NC(=O)[C@H](CC(=O)O)NC(=O)[C@H](CCC(=O)O)NC(=O)CNC(=O)[C@@H]1CCCN1C(=O)[C@H](CC(N)=O)NC(=O)[C@H](CC(=O)O)NC(=O)[C@@H]1CCCN1C(=O)[C@H](CCCCN)NC(=O)[C@H](CO)NC(=O)[C@@H]1CCCN1C(=O)[C@@H](N)Cc1ccc(O)cc1)C(=O)N[C@@H](CC(N)=O)C(=O)N[C@@H](CC(C)C)C(=O)N[C@H](C(=O)N[C@H](C(=O)N[C@@H](CCCNC(=N)N)C(=O)N[C@@H](CCC(N)=O)C(=O)N[C@@H](CCCNC(=N)N)C(=O)N[C@@H](Cc1ccc(O)cc1)C(N)=O)[C@@H](C)O)[C@@H](C)CC	x	1%	18%
O=C(O)c1cc(-c2ccc3c(c2)OCO3)nc2ccccc12	-17%	-12%	-5%
Cc1cccc(C(=O)Nc2nc3ccc(S(C)(=O)=O)cc3s2)c1	x	u	-23%
O=C(NC(=S)N1CCN(Cc2ccccc2)CC1)c1ccco1	-1%	3.5µM*	0.89µM*
O=C(COc1c(Br)cc(Br)c2cccnc12)Nc1ccccc1F	-1%	20µM*	u
COc1ccc(NC(=S)NCCc2ccccc2)c(OC)c1	-1%	18µM*	11µM*
Cc1cccc(C)c1N(CC(=O)NC1CCCCC1)C(=O)c1csnn1	x	-1%	1%
O=C(Nc1nnc(SCc2ccc(F)cc2)s1)c1ccco1	1%	3%	u
O=C(N/N=C/c1c[nH]c2ccccc12)c1ccc(Cl)cc1	x	u	10µM*
CCOC(=O)c1c(NC(=S)NC(=O)c2cnn(CC)c2)sc2c1CCC(C)C2 (stereo not drawn)	-2%	-6%	11µM*
COc1ccc(OC)c(S(=O)(=O)N(C)CC(=O)N2CCCCC2)c1	x	-2%	-37%
Cc1ccccc1NC(=S)N(Cc1ccco1)C(C)c1ccccn1 (stereo not drawn)	0%	u	13µM*
Cc1ccc2nc(-c3cccc(N)c3)oc2c1	-26%	4%	9%
CC(C)c1ccc(NC2CCCN(C(=O)c3ccccc3-c3ncc[nH]3)C2)cc1 (stereo not drawn)	x	-1%	5%
CCOC(=O)C1=C(C)N(C)C(=S)NC1c1ccc(Cl)cc1Cl (stereo not drawn)	5%	7.9µM*	7.1µM*
CCOC(=O)c1c(-c2ccccc2)nc2ccc(C)cn12	-5%	-1%	u
SMILES	Luc counter	Gal4-VP16 FLuc	RORg inh
CCOc1cc(/C=C\[N+](=O)[O-])ccc1OCC(=O)N1CCOCC1	-3%	5.6µM*	4.5µM*
C[C@@H]1C[C@@H]2OC(=O)[C@]3(C)[C@H]2[C@@H](OC3(C)O)[C@]2(C)C(=O)C=C[C@H]12 (stereo partly drawn)	x	-10%	14%
COc1ccccc1C(=O)OC(C)CN1CCN(C)CC1 (stereo not drawn)	x	-12%	u
Cc1ccc(S(=O)(=O)N(C)C)cc1NC(=O)c1cc(-c2ccco2)nc2ccccc12	x	-26%	-42%
COc1ccc(N2CCN(S(=O)(=O)c3cn(C)cn3)CC2)cc1	x	0%	2%
CC1=C(C)C(=O)N(C(C)CCc2ccccc2)C1=O (stereo not drawn)	x	14%	-3%
Cc1ccccc1NC(=S)N1CCN(Cc2ccc3c(c2)OCO3)CC1	6%	u	u
O=C(CSc1nc2ccccc2c(=O)[nH]1)Nc1ccc(N2CCOCC2)cc1	x	u	-37%
O=C1N/C(=N/c2ccccn2)SC1Cc1ccccc1 (stereo not drawn)	-1%	2.5µM*	0.89µM*
COc1ccc(CNC(=S)Nc2ccc(-c3ccccc3)cc2)cc1	0%	7.1µM*	u
COc1ccc(N2CCC(CNC(=S)Nc3cc(C)ccc3C)C2)cc1 (stereo not drawn)	x	10µM*	1.8µM*
CNS(=O)(=O)c1cccc(C(=O)OC2CCOC2=O)c1 (stereo not drawn)	x	13%	-21%
CCCCCC1CCC(c2n[nH]c(=S)n2C)CC1 (stereo not drawn)	-1%	4µM*	u
Cc1ccc(/C=N/n2c(COc3ccccc3)n[nH]c2=S)o1	-5%	8%[10 µM]	u
CCCn1c(N2CCN(Cc3ccc(Cl)cc3)CC2)nc2ccccc21	-3%	u	11µM*
O=C(c1ccc(Cl)cc1[N+](=O)[O-])N1CCOCC1	3%	-1%	1%
CCOc1ccc(-c2c(C(=O)N/N=C/c3ccncc3)nnn2-c2nonc2N)cc1	x	-17%	13%
CCOc1ccc(C(=O)NC(=S)NC2CCCC2)cc1[N+](=O)[O-]	0%	16µM*	5µM*
COc1cc(C(=O)NCCOc2cccc(C)c2)c(Br)c(OC)c1OC	-1%	11%	10%
Cc1ccnc(NC(=O)c2ccc3[nH]c(=O)c(=O)[nH]c3c2)c1	x	1%	-3%
COCCCNC(=S)Nc1cccc(SC)c1	x	11µM*	1.6µM*
O=C(NNC(=O)C(O)(c1ccccc1)c1ccccc1)C1CC1	4%	2%	20%
O=C(NN=C1CCCCCC1)c1ccncc1	x	4%	-17%
